Data: PubChem BioAssay (NCI)
“And” between values parts separate entries of the source, which are not always exact repeats. Equal entries are not always repeated. The panel holds about 83,000 compounds, 20% with a hit somewhere; the sample as a whole holds those more often.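 In brief: 96-well plates, 48 h treatment, single concentration, percent growth endpoint.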 The source made the active and inactive calls.

tested on: MDA-MB-468 breast; assay: NCI-60 one-dose screen, 48 h (100 = growth as untreated, 0 = no growth, -100 = all killed); settings: 10 µM unless noted
Protocol: Growth inhibition of the MDA-MB-468 human Breast tumor cell line is measured as a screen for anti-cancer activity. Cells are grown in 96 well plates and exposed to the test compound for 48 hours. Compounds are tested at a single concentration, which is 10^-5 M for most compounds. The reported endpoint is percent growth (GI% or GIPRCNT), where numbers from 0 - 100% represent growth inhibition, and numbers from -100% - 0 represent cell death. For example, a value of 40 represents 60% growth inhibition. A value of 0 means no net growth occurred over the course of the experiment. A value of -40 indicates 40% of cells at the beginning of the experiment died by the end of the experiment. A value of -100 means all cells are dead at the end of the experiment.
NCI-60 Human Tumor Cell Lines Screen was performed using the standard one-dose NCI protocol, which is described in more detail at https://dtp.cancer.gov/discovery_development/nci-60/default.htm.
Compounds with GIPRCNT values below 10 were considered active. Activity score was based on GIPRCNT using the following formula: […]
Score is 0 for GIPRCNT values of 100 or above, 50 for GIPRCNT values of 0, and 100 for GIPRCNT values of -100.

Row | SMILES | growth
1 | O=C(Nc1cccc(NC(=O)Nc2cc(C(F)(F)F)ccc2Cl)c1)Nc1cc(C(F)(F)F)ccc1Cl | -8.33% (active)
2 | COc1cc(/C=C/C(=O)N2c3ccccc3CC2C)c(OC)c2c1OCO2 (stereo not given) | 86.9% (inactive)
3 | COc1ccc(CN2c3ccccc3Oc3ccccc32)cc1O | 6.51% (active)
4 | COc1cc(C(=O)/C=C/c2cccc(Nc3ccnc4cc(Cl)ccc34)c2)cc(OC)c1OC | -49.5% (active)
5 | Brc1ccc(C2CC(c3cccc(Nc4ccncc4)c3)=NN2c2ccccc2)cc1 (stereo not given) | 78.2% (inactive)
6 | CN(Cc1ccc(C(F)(F)F)cc1)CC(O)C(=O)Nc1ccc(Cl)cc1 (stereo not given) | -30.5% (active)
7 | O=C1Nc2ccccc2/C1=C/c1ccc(COCC2CO2)n1-c1ccc(O)cc1 (stereo not given) | 95.9% (inactive)
8 | C#CCOc1ccccc1C(Nc1ccccc1)c1nnnn1C1CCCCC1 (stereo not given) | 93.7% (inactive)
9 | CC1(COc2ccc3ncc(C#Cc4cncc(C(=O)Nc5cccc(C(F)(F)F)c5)c4)n3n2)COC1 | 102% (inactive)
10 | O=C(CSc1nc2ccccc2c(=O)n1-c1ccccc1)N/N=C/c1ccc(Oc2ccc(Br)cc2)cc1 | 65.1% (inactive)
11 | COc1cc(C(=O)/C=C/c2ccc(OCCCCCC[P+](c3ccccc3)(c3ccccc3)c3ccccc3)cc2)cc(OC)c1OC | -58.6% (active)
12 | CCCNC(=O)Nc1ccc2cc3ccc(NC(=O)NCCC)cc3nc2c1 | -52.4% (active)
13 | CC(=O)OC[C@H]1OC(Sc2sc(C(=O)c3ccc(Br)cc3)c(N)c2-c2nc3ccccc3s2)[C@H](OC(C)=O)[C@@H](OC(C)=O)[C@H]1OC(C)=O (stereo not given in full) | 91.9% (inactive)
14 | O=C(Nc1ccccc1O)c1ccc(-c2ccc(Cl)cc2Cl)o1 | 80.8% (inactive)
15 | Cc1ccc2c(n1)C(=O)C(Cl)=C(Nc1ccc(C(C)C)cc1)C2=O | -44.8% (active)
16 | NC1=NC(=O)C(c2ccccc2)(c2ccccc2)S1 | 111% (inactive)
17 | O=[N+]([O-])c1ccc(-c2nnc(SCc3ccc(O)c4ncccc34)n2-c2ccccc2)cc1 | 19.9% (inactive)
18 | CCN(CC)CCOc1ccc2c(c1)C(=O)c1cc(OCCN(CC)CC)ccc1-2 | 14.9% (inactive) and -13.8% (active)
19 | CC/C=C\C/C=C\C[C@H]1C/C=C2/C(=O)C=C[C@@H]2C/C=C\CCC(=O)O1 | -8.25% (active)
20 | Cc1cc2c(C(C)C)c(O)c(O)c(/C=N/O)c2c(O)c1-c1c(C)cc2c(C(C)C)c(O)c(O)c(/C=N/O)c2c1O | 20.9% (inactive)

Row | SMILES | growth
21 | CC(C)(C)c1ccc([I+]c2ccc(C(C)(C)C)cc2)cc1 | -26% (active)
22 | CC(=O)N1N=C(c2ccc(F)cc2)CC1c1sc(N(C)Cc2ccccc2)nc1Cl (stereo not given) | 98.1% (inactive)
23 | O=c1c2cc(F)ccc2sc2c(N3CCNCC3)nc3ccc(F)cc3c12 | -59.9% (active)
24 | COc1cccc(O)c1/C=C1\SCc2cc3c(OC)cccc3[o+]c21 | 112% (inactive)
25 | COc1cccc(-c2cc3c(O)cc(C#N)cc3[nH]2)c1 | 102% (inactive)
26 | COc1cc2nc(Cl)nc(Nc3cccc(C(=O)/C=C/c4ccc(F)cc4)c3)c2cc1OC | 74.3% (inactive)
27 | O=C1c2ccc3c4ccc5c6c(ccc(c7ccc(c2c37)C(=O)N1CCC[P+](c1ccccc1)(c1ccccc1)c1ccccc1)c64)C(=O)N(CCC[P+](c1ccccc1)(c1ccccc1)c1ccccc1)C5=O | -2.38% (active)
28 | O=C1CC2c3cc(-c4cc5ccccc5o4)ccc3CCN2C(=O)N1c1ccccc1 (stereo not given) | 88.4% (inactive)
29 | CCN(CC)CCCC(C)Nc1cc(O)cc2cccnc12 (stereo not given) | 73.9% (inactive)
30 | O=C(Nc1ccc(OCC(=O)c2ccc(Cl)cc2)cc1)Nc1ccc(Cl)c(C(F)(F)F)c1 | 26% (inactive)
31 | CCCC(=O)Nc1ccccc1C(=O)O | 106% (inactive)
32 | COC(=O)[C@]12CC[C@@H](C)[C@H](C)[C@@H]1C1=CC[C@@H]3[C@@]4(C)C(C=O)=C[C@@](C)(COS(C)(=O)=O)[C@@H]4C(=O)C[C@@]3(C)[C@]1(C)CC2 | 38% (inactive)
33 | COc1ccc(OC)c2ncccc12 | 89.9% (inactive)
34 | CC(C)(C)[Si](C)(C)OC1[C@@H](CNC(=O)NC(=O)NC(N)=O)O[C@@H](n2cnc3c(NC(=O)Nc4ccccc4)ncnc32)[C@H]1O[Si](C)(C)C(C)(C)C (stereo not given in full) | 99.1% (inactive)
35 | COc1ccc2nc3c(cc2c1)C(=O)CC(C(F)(F)F)C3 (stereo not given) | 35.6% (inactive)
36 | CNc1nc2ncc(-c3c(C)noc3C)cc2n1Cc1ccccc1 | 34.7% (inactive)
37 | CCOC(=O)c1c(C)[nH]c2ccc(O)cc12 | 102% (inactive)
38 | CCn1cc(C(=O)N/N=C/c2ccccc2)c(=O)c2cc(F)c(N3CCNC(C)C3)c(F)c21 (stereo not given) | 30.4% (inactive)
39 | COC(=O)c1cc(C(=O)OC)cc([N+](=O)[O-])c1 | 107% (inactive)
40 | CC(=O)c1ccc(N=C(C#N)C2=C(O)c3ccccc3C2=O)cc1 | 94.5% (inactive)
